Measurements published in the supplement of paper PMC10981050.

test system: OCI-AML2; test: cell viability relative to vehicle control; higher = less cytotoxic; conditions: 10 µM; SRSF2 genotype: wt/wt
Procedure, shortened: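 Each screen used CRISPR-edited mutant and wild-type clones from four leukaemia lines. Compounds were acoustically dispensed at a single 10 µM dose, and CellTiter-Glo luminescence was read after 48 h with the supernatant first removed. Viability was analysed in Genedata Screener and given as percent of the on-plate vehicle control.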

Structure (SMILES) | cell viability
C[Si](C)(C)CCOCn1ccc2c(-c3cn[nH]c3)ncnc21 | 99%
C[C@@H]1CC[C@H]2C(C)(C)[C@H]3C[C@@]12CC[C@@]3(C)O [Cedrol] | 112%
C[C@H]1c2cccc(O)c2C(O)=C2C(=O)[C@]3(O)C(O)=C(C(N)=O)C(=O)[C@@H](N(C)C)[C@@H]3[C@@H](O)[C@@H]21 [Doxycycline] | 96.2%
CNC[C@H](O)[C@@H](O)[C@H](O)[C@H](O)CO [Meglumine] | 109%
CC1=NN(c2ccccc2)C(=O)C1 [Edaravone (MCI-186)] | 103%
CN1CCN2c3ncccc3Cc3ccccc3C2C1 (configuration not stated) [Mirtazapine (Remeron, Avanza)] | 96.5%
CC(O)C(O)c1cnc2nc(N)[nH]c(=O)c2n1 (configuration not stated) [6-Biopterin] | 104%
